Sampled rows, rich in hits. Any-hit rate of the full collection: about 9.1%.
M1 antagonist = M1 muscarinic receptor (rat) antagonism; CHO-M1 cells, Fluo-4 calcium, ACh EC80 antagonist mode; stronger effect = lower value; P08482; B-score at 10 µM; 3.4% of 64,000 active; AID 628;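 active = calcium fluorescence response, raw or row-and-column corrected B-score, differing from the plate sample mean either way at a set confidence level, mostly lower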
M1 agonist = activates the M1 muscarinic receptor; AID 626; CHO-M1 cells, Fluo-4 calcium fluorescence, agonist mode; stronger effect = higher value; 3% of 64,000 active; B-score at 10 µM;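 active = fluorescence rise, raw or as B-score row- and column-corrected plate score, outside the 99.7% band of its plate's samples, either direction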
mHtt clearance = mutant huntingtin protein clearance; HeLa Exon1htt(103Q)mCFP, aggregate imaging; zero = plate's median compound well; 0.42% of 47,000 active; AID 853; inhibition, % at 1.5 µM;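 active = inhibition of aggregate fluorescence above about 70%, also judged a hit by eye on the cell image, limit read from the data, passing the limit was not always enough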;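 also: cells exposed to compound for three days before fixation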
D1 mod = allosterically modulates the human D1 dopamine receptor. P21728. HEK293 D1, CRE-luciferase, dopamine EC30 potentiation; actives deviate in either direction. B-score at 10 µM. 5.9% of 58,000 active. AID 641;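 active = luminescence count or its row- and column-corrected plate score outside the 99.7% band of the plate's sample wells, on either side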
Target sequence (P21728 whole entry, looked up): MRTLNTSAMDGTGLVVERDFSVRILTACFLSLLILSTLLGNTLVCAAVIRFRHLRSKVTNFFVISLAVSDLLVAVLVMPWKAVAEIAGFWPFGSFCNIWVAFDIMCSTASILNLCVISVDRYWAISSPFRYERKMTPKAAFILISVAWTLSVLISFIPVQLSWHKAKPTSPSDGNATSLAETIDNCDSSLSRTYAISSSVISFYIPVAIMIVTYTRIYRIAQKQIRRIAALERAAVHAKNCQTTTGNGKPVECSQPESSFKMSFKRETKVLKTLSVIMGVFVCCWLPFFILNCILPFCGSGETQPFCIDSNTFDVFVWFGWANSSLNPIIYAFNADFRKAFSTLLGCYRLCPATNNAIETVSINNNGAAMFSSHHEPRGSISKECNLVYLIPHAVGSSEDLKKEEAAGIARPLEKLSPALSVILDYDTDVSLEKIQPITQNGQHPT
D1 PAM confirm = D1 receptor (human) allosteric modulation, confirmed | shares compounds with D1 mod | HEK293 D1 CRE-luciferase, dopamine EC30 potentiation; stronger effect = higher value | luminescence at 10 µM | 88% of 2,200 active;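 active = luminescence in either of two replicates above the same-plate mean plus 3 SD of the low-dose dopamine control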
D1 ag no DA = activates D1 CRE-luciferase signal without dopamine present; shares compounds with D1 mod; HEK293 D1 CRE-luciferase, luminescence, no dopamine; stronger effect = higher value; luminescence at 10 µM; 0.8% of 1,900 active; in the data active = luminescence above about 3900
Isoprot counter = alters isoproterenol CRE-luciferase response in HEK293 cells; shares compounds with D1 mod; AID 647; luminescence at 10 µM; 63% of 2,200 active; HEK293 D1 CRE-luciferase, isoproterenol EC30 counter-screen; stronger effect = higher value;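 active = luminescence in either replicate above plate mean of wells with a partly effective reference agonist dose plus 3 SD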;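 also: isoproterenol raises cAMP through native beta-adrenoceptor Gs so signal bypasses D1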
Numbers without * were called inactive; . = not tested or not shown.

SMILES	M1 antagonist	M1 agonist	mHtt clearance	D1 mod	D1 PAM confirm	D1 ag no DA	Isoprot counter
Cc1c(Cl)cccc1-n1nnnc1-c1cccs1	0.32	0.27	.	-0.84	.	.	.
COc1ccccc1C(=O)Nc1c2c(nn1-c1cccc(C)c1C)CS(=O)(=O)C2	-0.043	-0.26	20	6.6*	14916*	1716	3432*
Cc1cccc(/N=C/c2c(O)n(-c3cc(Cl)ccc3N3CCOCC3)c(=O)c3ccccc23)n1	0.54	0.0073	.	1.4	.	.	.
c1csc(-c2nn3c(Cn4nnc5ccccc54)nnc3s2)c1	0	-0.84	.	5.6*	9180*	1476	3180
COc1ccc(C(=O)Nn2c(C)ccc2C)cc1OC	-0.23	0.11	-36	9.6*	11780*	1660	3972*
CCOC(=O)c1oc2ccccc2c1NC(=O)COc1cccc(OC)c1	0.38	1.1	-69	.	.	.	.
CSc1ccc(-c2nc(CSCC(=O)N3CCOCC3)c(C)o2)cc1	0.32	-2.6	-2	26*	5664	1536	3268
CCC(C)NC(=O)CS(=O)Cc1nc(-c2cccc(C)c2)oc1C (configuration not stated)	0.12	-1	35	4.5*	5396	1376	2376
Cc1ccc(C2C=C(c3ccccc3OC(F)F)Nc3ncnn32)cc1 (configuration not stated)	-1.6	-0.27	.	.	.	.	.
CCn1c(SCC(=O)N2CCN(c3ccc(F)cc3)CC2)nc2ccccc2c1=O	0.21	1.6	.	-1.4	.	.	.
Cc1ccc(OC(C)C)c(CN(CCO)CCO)c1	.	.	0	.	.	.	.
COC(=O)c1nc(N)sc1-c1ccccc1	0.064	0.17	.	11*	21800*	1648	3496*
CCN(CC)S(=O)(=O)c1cccc(C(=O)NC(C(=O)NC2=NCCS2)C(C)C)c1 (configuration not stated)	1	-0.45	27	-1	.	.	.
O=C(CCS(=O)(=O)c1cccc2nsnc12)N1CCN(C(=O)c2ccco2)CC1	-2	0.83	.	-0.035	.	.	.
COc1ccc(-c2cn3ccccc3n2)cc1OC	0.0029	-0.14	5	12*	12712*	.	3136*
C=CCN(C(=O)CCC(=O)O)C1CC(=O)N(c2ccc(OCCC)cc2)C1=O (configuration not stated)	0.78	-1.1	.	.	.	.	.
COc1ccc(-c2nc(CN3CCC(C(=O)N4CCc5ccccc54)CC3)c(C)o2)cc1OC	-1.2	-0.47	.	2.8*	6820*	1624	3344*
Cc1cccc(C)c1Nc1nc2ccccc2o1	-0.31	-1	.	0.72	.	.	.
O=C(CCCN1C(=O)c2cccnc2C1=O)N1CC(=O)N(CCc2ccccc2)C(=O)C1	1	4.2	.	0.51	.	.	.
Cn1c(=O)[nH]c(=O)c2c1nc(N1CCCCCC1)n2Cc1cccc2ccccc12	0.4	-0.21	-42	.	.	.	.
CCSc1nc2ccccc2n1CC(N)=O	0.17	0.13	8	0.32	.	.	.
CCOc1ccccc1C(=O)N1CCN(c2cccc(Cl)c2)CC1	-0.16	-0.25	.	5.6*	10528*	2016	3608*
O=C(Cc1ccccc1)Nc1ccc(NC(=O)c2ccco2)nc1	-2	-1.4	-16	-1.4	.	.	.
O=S(=O)(c1ccc(F)cc1)N1CN(Cc2ccco2)c2nc3ccccc3nc21	0.023	0.031	.	.	.	.	.
CCOC(=O)c1c(C)nc(-c2ccccc2)nc1N	0.63	0.46	-29	4.1*	8680*	1600	3172*
SMILES	M1 antagonist	M1 agonist	mHtt clearance	D1 mod	D1 PAM confirm	D1 ag no DA	Isoprot counter
COc1cccc(-n2nnnc2SCC(=O)Nc2nc3c(s2)CCCC3)c1	.	.	-9	.	.	.	.
CCOc1cc(C(=O)NCCOC)ccc1OC	-0.15	0.05	12	4.8*	7216*	1968	2724
COc1cccc(Cn2nnc3c(=O)[nH]c(C4CCCN(C(=O)c5ccccc5Cl)C4)nc32)c1 (configuration not stated)	1.7	2	-32	3*	9972*	.	2912*
Cc1onc(-c2ccccc2)c1C(=O)Nc1ccc2c(c1)OCO2	-0.49	-0.29	.	5*	11760*	1796	3072
O=C(O)c1ccc(-c2ccc(O)c(F)c2)cc1	-0.97	1.6	.	5.9*	7760*	1624	2940*
COc1ccc(OCC(O)CN2C(=O)c3ccccc3S2(=O)=O)cc1 (configuration not stated)	0.39	-0.009	-17	-0.041	.	.	.
COc1cc(C(=O)OCn2nnc3ccccc3c2=O)cc(OC)c1OC	-0.18	0.69	.	1	.	.	.
CCN(CC)C(=S)Sc1c(-c2ccccc2)c2cc(Cl)ccc2[nH]c1=O	.	.	12	.	.	.	.
CCOc1ccc(C(=O)NCC(=O)OC(C)C(=O)NCc2ccco2)cc1OCC (configuration not stated)	0.58	-1.2	-19	6*	5900	.	2648*
COC1(OC)N=C(N)C2(C#N)C(c3cccc(Oc4ccccc4)c3)C12C#N (configuration not stated)	-1.2	-0.65	-6	19*	16148*	1756	3936*
Cc1ccc(Cn2c(SCC(C)C)nc3c2c(=O)[nH]c(=O)n3C)cc1	-0.22	-0.025	-54	7*	15640*	1512	3544*
O=S(=O)(c1ccccc1C(F)(F)F)N1CCOCC1	0.21	-0.44	.	4.9*	4520	1508	2400
COc1ccc(C2CC(C(F)(F)F)n3nc(C(=O)N(C)Cc4cn(C)nc4C)c(Cl)c3N2)cc1 (configuration not stated)	-0.0022	-0.71	.	0.74	.	.	.
COc1ccc(-c2c(C)oc3cc(O)cc(O)c3c2=O)cc1OC	1.6	0.21	.	-0.071	.	.	.
Cc1nc(SCC(=O)N2CCN(c3ccccc3)CC2)c2c(=O)n(C)c(=O)n(C)c2n1	0.5	-0.09	.	1.5	.	.	.
CC1(C)CC(=O)C2=C(C1)OC(N)=C(C#N)C2CCc1ccccc1 (configuration not stated)	0.92	0.27	51	8.9*	20388*	1576	3000*
COc1ccc(-c2nnc(SCC#CCO)o2)cc1OC	-0.75	0.34	.	15*	16500*	1544	4316*
COc1ccc(-c2cnc(N)nc2-c2ccc(OC)cc2O)cc1	0.11	0.54	18	14*	16148*	.	2836*
CCOC(=O)c1oc2ccccc2c1NC(=O)c1ccccc1OC	0.32	1.1	-42	4.5*	11400*	1632	4680*
COc1ccc(C2=CSC3=C(C(=O)c4cccc(S(=O)(=O)N(C)C)c4)CCN23)cc1	.	.	18	.	.	.	.
C#CCNc1nc(CC)nc2c1nnn2Cc1ccccc1F	-1	-0.12	-18	5.9*	15288*	1616	4944*
COc1ccc(S(=O)(=O)NCc2ccco2)cc1-c1nnc2c3ccccc3c(C)nn12	0.4	-0.26	.	8.6*	8232*	1520	3052*
O=C(NC(=S)Nc1cccc(Cl)c1N1CCCC1)c1ccc(-c2cccc([N+](=O)[O-])c2)o1	.	.	39	.	.	.	.
O=C(CSc1nc(Nc2ccccc2)nc(N2CCOCC2)n1)Nc1ccc2c(c1)OCCO2	0	0.012	-68	3.4*	8860*	.	3340*
CCOC(=O)c1sc(N)c(C(=O)OCC)c1COC(=O)C1CC(=O)N(Cc2ccco2)C1 (configuration not stated)	0.0073	0.65	13	6.1*	8580*	.	3336*
